From ChEMBL document CHEMBL4296182, “CO-ADD screening of NIH NCI Diversity Set V” come the findings set out here.

The structures appear in SMILES notation. For part of these data: Results with a measured potency or affinity are listed apart.

For one assay, the system named is Staphylococcus aureus. The experiment in a line: Antibacterial activity against Staphylococcus aureus MRSA ATCC 43300 (CO-ADD:GP_020); MIC in CAMBH media using NBS plates, by Resazurin F(560/590). Format: functional. Particulars: Concentration 20 uM, ASSAY_TEST Inhibition of Bacterial Growth, detection method Resazurin, Fluorescence (ex560/em590), MEDIA CAMHB, plate type 384well, CORNING #3640, time 18 hr. On the technique in general: The colour change of resazurin is a common sign of viable cells or microbes.

The next assay relates to Acinetobacter baumannii. In words: Antibacterial activity against Acinetobacter baumannii ATCC 19606 (CO-ADD:GN_034); MIC in CAMBH media using NBS plates, by Resazurin F(560/590). It is filed as functional. Particulars: Concentration 20 uM, ASSAY_TEST Inhibition of Bacterial Growth, detection method Resazurin, Fluorescence (ex560/em590), MEDIA CAMHB, plate type 384well, CORNING #3640, time 18 hr.

The next assay deals with Escherichia coli. In words: Antibacterial activity against Escherichia coli ATCC 25922 (CO-ADD:GN_001); MIC in CAMBH media using NBS plates, by Resazurin F(560/590). Format: functional. Particulars: Concentration 20 uM, ASSAY_TEST Inhibition of Bacterial Growth, detection method Resazurin, Fluorescence (ex560/em590), MEDIA CAMHB, plate type 384well, CORNING #3640, time 18 hr.

A further assay relates to Klebsiella pneumoniae. Particulars: Concentration 20 uM; ASSAY_TEST Inhibition of Bacterial Growth; detection method Absorption (OD600); MEDIA CAMHB; plate type 384well; NBS; CORNING #3640; time 18 hr.
A further assay deals with Candida albicans. The note with it: 20 µM.
The next assay relates to Cryptococcus neoformans. The note with it: Concentration 20 uM; ASSAY_TEST Inhibition of Fungal Growth; detection method Resazurin; Absorption (OD600-OD570); plate type 384well; NBS; CORNING #3640.

On to `COc1ccc(/N=N/c2c(N)n[nH]c2N)cc1`, for which the Inhibition (commonly the drop in the measured response relative to a control, in per cent) is 9.98% in the assay with Staphylococcus aureus; -10.61% with Acinetobacter baumannii; 6.79% with Escherichia coli; 12.54% in the assay on Klebsiella pneumoniae; 3.82% in the assay on Candida albicans; -6.57% in the assay on Cryptococcus neoformans.

Consider `C=CCc1ccccc1OCC(=O)O`, for which the Inhibition in the assay on Staphylococcus aureus was 3.16%; with Acinetobacter baumannii, -9.95%; in the assay on Escherichia coli, 10.02%; in the assay on Klebsiella pneumoniae, 15.59%; in the assay on Candida albicans, 5.01%; in the assay on Cryptococcus neoformans, 1.51%.

Regarding `O=C1CCC(c2ccccc2)(c2ccccc2)CC1`, the Inhibition is -6.5% in the assay with Staphylococcus aureus; -6.38% in the assay with Acinetobacter baumannii; 1.3% in the assay on Escherichia coli; -0.79% in the assay with Klebsiella pneumoniae; -1.35% with Candida albicans; -9.68% in the assay on Cryptococcus neoformans.

For `C=C1CC2(OC1=O)c1ccccc1CCc1ccccc12`, the Inhibition with Staphylococcus aureus is -2.53%; in the assay with Acinetobacter baumannii it was -14.2%; in the assay with Escherichia coli, 2.27%; in the assay with Klebsiella pneumoniae it was 9.76%; in the assay with Candida albicans, 10.3%; in the assay with Cryptococcus neoformans, -9.88%.

With `Cc1csc(/N=N/c2ccc(N(C)C)cc2)[n+]1[O-]`, the Inhibition in the assay with Staphylococcus aureus is 7.37%; in the assay with Acinetobacter baumannii, -4.68%; with Escherichia coli it was 8.16%; with Klebsiella pneumoniae, 7.6%; in the assay on Candida albicans it was 0.83%; with Cryptococcus neoformans it was -12.25%.

Consider `COc1c(C=O)c2c(c(OC)c1OC)-c1ccc(OC)c(=O)cc1[C@@H](NC(C)=O)CC2`, for which the Inhibition was -5.44% in the assay on Staphylococcus aureus; -11.93% in the assay with Acinetobacter baumannii; 15.89% in the assay on Escherichia coli; 9.96% with Klebsiella pneumoniae; 0.57% in the assay on Candida albicans; -7.77% in the assay on Cryptococcus neoformans.

With `N#Cc1nnn(-c2ccc(Cl)cc2)c1N`, the Inhibition is 17.83% with Staphylococcus aureus; 3.74% with Acinetobacter baumannii; 11.71% in the assay on Escherichia coli; -5.78% in the assay with Klebsiella pneumoniae; 0.88% in the assay on Candida albicans; -4.67% in the assay with Cryptococcus neoformans.

For `CCCCSc1nc(O)cc(C(=O)O)n1`, the Inhibition in the assay with Staphylococcus aureus was 3.28%; in the assay with Acinetobacter baumannii, -12.23%; in the assay on Escherichia coli it was 5.2%; in the assay with Klebsiella pneumoniae, 7.02%; in the assay on Candida albicans, 2.48%; with Cryptococcus neoformans, -8.23%.

As for `CCCCN1C(=O)CC(C(=O)OCC)=C1C`, the Inhibition in the assay on Staphylococcus aureus was -5.09%; in the assay on Acinetobacter baumannii, -15.76%; in the assay on Escherichia coli it was -0.5%; with Klebsiella pneumoniae, -4.24%; in the assay with Candida albicans, 1.93%; in the assay with Cryptococcus neoformans, -4.18%.

`CCOC(=O)CC1(C)NC(C(=O)O)C(C)(C)S1` (stereo not given): the Inhibition in the assay with Staphylococcus aureus was -14.37%; in the assay with Acinetobacter baumannii it was 0.02%; with Escherichia coli it was -11.39%; with Klebsiella pneumoniae, 5.07%; in the assay on Candida albicans, 3.25%; with Cryptococcus neoformans, 0.86%.

Turning to `CCCCSc1[nH]cnc2nncc1-2`, the Inhibition is -2.6% in the assay on Staphylococcus aureus; -0.75% with Acinetobacter baumannii; 12.29% in the assay with Escherichia coli; -0.95% in the assay with Klebsiella pneumoniae; 4.01% in the assay on Candida albicans; -16.47% in the assay with Cryptococcus neoformans.

Take `CC(C)(NC(=O)c1cc(Cl)c2ccccc2c1O)C(=O)O`: the Inhibition with Staphylococcus aureus stood at 9.7%; in the assay with Acinetobacter baumannii, 5.56%; with Escherichia coli, 13.46%; with Klebsiella pneumoniae, 19.28%; in the assay on Candida albicans, 5.1%; in the assay on Cryptococcus neoformans, 0.69%.

With `COC(=O)c1cc2c(n1S(=O)(=O)c1ccc(C)cc1)C(=O)C(=O)c1[nH]cc(C(=O)OCc3ccccc3)c1-2`, the Inhibition was 12.8% in the assay on Staphylococcus aureus; -9.93% in the assay with Acinetobacter baumannii; 4.92% in the assay on Escherichia coli; 10.02% in the assay on Klebsiella pneumoniae; -2.87% with Candida albicans; -5.89% with Cryptococcus neoformans.

Turning to `CCSc1nc(C)cc(S)n1`, the Inhibition in the assay on Staphylococcus aureus was 8.56%; in the assay with Acinetobacter baumannii it was -11.79%; with Escherichia coli, 13.36%; in the assay on Klebsiella pneumoniae, 13.31%; in the assay with Candida albicans, 25.2%; in the assay with Cryptococcus neoformans it was -6%.

On to `O=C(O)c1cc(N2C(=O)C=CC2=O)cc(N2C(=O)C=CC2=O)c1`, for which the Inhibition in the assay with Staphylococcus aureus was -1.11%; with Acinetobacter baumannii it was -6.34%; in the assay with Escherichia coli, 5.17%; in the assay with Klebsiella pneumoniae, 6.14%; with Candida albicans it was 5.6%; in the assay on Cryptococcus neoformans it was -4%.

For the compound `C=CCOCCN(CC)CC`, the Inhibition is -2.28% in the assay with Staphylococcus aureus; -4.48% with Acinetobacter baumannii; -9.5% with Escherichia coli; 7.56% in the assay on Klebsiella pneumoniae; 2.62% in the assay on Candida albicans; 15.03% in the assay with Cryptococcus neoformans.

As to `ON=C(NCc1ccccc1)c1ccccc1`, the Inhibition was -15.15% in the assay on Staphylococcus aureus; 6.48% in the assay with Acinetobacter baumannii; -18.65% with Escherichia coli; 2.92% with Klebsiella pneumoniae; -0.43% in the assay on Candida albicans; 19.05% with Cryptococcus neoformans.

As to `c1ccc(-n2nnnc2-c2cccc3ccccc23)cc1`, the Inhibition was 11.74% with Staphylococcus aureus; 8.55% in the assay with Acinetobacter baumannii; -5.59% in the assay with Escherichia coli; 3.86% in the assay on Klebsiella pneumoniae; 8.07% in the assay with Candida albicans; -9.54% in the assay with Cryptococcus neoformans.

Take `Sc1ncc2cnccn12`: the Inhibition is -4.23% with Staphylococcus aureus; -8.79% in the assay on Acinetobacter baumannii; 10.26% in the assay on Escherichia coli; 3.96% in the assay on Klebsiella pneumoniae; 0.86% in the assay with Candida albicans; -12.71% with Cryptococcus neoformans.

For `c1ccc2c(c1)-c1cccc3cncc-2c13`, the Inhibition with Staphylococcus aureus is 1.08%; with Acinetobacter baumannii, -2.19%; in the assay with Escherichia coli, 3.18%; with Klebsiella pneumoniae, 7.94%; in the assay with Candida albicans, 12.2%; in the assay with Cryptococcus neoformans it was -10.41%.

On to `CC(=O)[C@H]1CC[C@H]2[C@@H]3CCC4=CC(=O)CC[C@]4(C)[C@@]3(F)[C@@H](O)C[C@]12C`, for which the Inhibition in the assay with Staphylococcus aureus is 0.89%; in the assay with Acinetobacter baumannii, -16.68%; in the assay with Escherichia coli it was 9.76%; with Klebsiella pneumoniae, 7.06%; in the assay on Candida albicans, 0.8%; in the assay on Cryptococcus neoformans it was -7.75%.

As to `CCCOc1ccc(-c2nc(-c3ccc(N)cc3)cs2)cc1`, the Inhibition with Staphylococcus aureus was 6.42%; in the assay on Acinetobacter baumannii, 13.93%; in the assay on Escherichia coli it was 2.89%; in the assay with Klebsiella pneumoniae, 4.45%; in the assay on Candida albicans, 5.55%; with Cryptococcus neoformans, -3.2%.

Take `C(=C\c1ccc(/C=C/c2ccccc2)nn1)/c1ccccc1`: the Inhibition in the assay on Staphylococcus aureus was 12.1%; with Acinetobacter baumannii, 11.6%; in the assay with Escherichia coli it was 2.44%; with Klebsiella pneumoniae, 18.32%; with Candida albicans it was 0.82%; in the assay on Cryptococcus neoformans it was -5.49%.

As to `O=C(Nc1ccc(Nc2ccccc2)cc1)Nc1ccccc1Cl`, the Inhibition is -2.92% with Staphylococcus aureus; 1.03% in the assay on Acinetobacter baumannii; 8.7% with Escherichia coli; 12.39% in the assay on Klebsiella pneumoniae; 2.75% with Candida albicans; -5.44% in the assay on Cryptococcus neoformans.

As for `N#Cc1ccc(NC2c3ccccc3CC2O)cc1` (stereo not given), the Inhibition is -13.68% with Staphylococcus aureus; -7.5% with Acinetobacter baumannii; -15.24% with Escherichia coli; 3.05% in the assay with Klebsiella pneumoniae; 0.94% with Candida albicans; 8.31% with Cryptococcus neoformans.
